Consider 26 compounds from PubChem BioAssay (NCI).

Molecules are shown by their SMILES. Compounds without any hit were thinned out: in the full panel of roughly 83,000, 20% have a hit.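 The test compound was applied at a single concentration to cells in 96-well plates for 48 hours, and percent growth was recorded.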 A number with no mark means an inactive call. Activity calls are given as the source filed them. The calls were made as follows: active = growth percent below 10; inactive = the rest.

The test system of this assay is SR leukemia. Put plainly: NCI-60 one-dose screen, 48 h (100 = growth as untreated, 0 = no growth, -100 = all killed). The following applies: 10 µM unless noted.
Take `COC(=O)c1ccc2[nH]c(O)c(C(=Nc3ccc(N(C)C(=O)CN4CCN(C)CC4)cc3)c3ccc([N+](=O)[O-])cc3)c2c1`: the growth is 5.48% (active). Turning to `O=C1OC(c2ccc(-c3ccccc3)cc2)=C/C1=C/c1c2ccccc2cc2ccccc12`, the growth was 81.2%. Regarding `O=C(O)c1ccc(-c2nn(-c3ccc(C(=O)O)cc3)cc2CNc2ccc(Br)cc2)cc1`, the growth is 107%. The figure for `O=C(N/N=C\c1ccc(-c2ccc(Br)cc2)o1)c1cc2oc(-c3cccc(C(F)(F)F)c3)cc2[nH]1` is -3.49% (active); for `COC(=O)c1ccc2[nH]c(O)c(C(=Nc3ccc(N(C)C(=O)CN4CCN(C)CC4)cc3)c3ccc(N)cc3)c2c1` it is 3.76% (active); for `COC(=O)c1ccc(C(=Nc2ccc(N(C)C(=O)CN3CCN(C)CC3)cc2)c2c(O)[nH]c3ccc(C(=O)OC)cc23)cc1` it is 2.08% (active).

Consider `Cc1ccc(C(C)C)c(OCc2ccc(C(=O)N/N=C/c3cccc(O)c3O)cc2)c1`, for which the growth was 9.44% (active). Regarding `O=C1Nc2c(c(=O)n(-c3ccccc3)c3ccccc23)C(c2ccc(Cl)cc2)N1` (stereo unspecified), the growth is 77.8%.

For the compound `O=c1c2c(c3ccccc3n1-c1ccccc1)NC(=S)NC2c1ccccc1` (stereo unspecified), the growth was 108%.

For `COC(=O)c1ccc2[nH]c(O)c(C(=Nc3ccc(N(C)C(=O)CN4CCN(C)CC4)cc3)c3ccc(CCO)cc3)c2c1`, the growth was 6.7% (active). To `CCCCn1c(Cc2ccc(OC)cc2)nc2cc(OC)c(OC)cc2c1=O` belongs 2.75% (active). Regarding `Cc1[nH]n(C(=S)Nc2nc3cc(Cl)c(F)cc3s2)c(=O)c1N=Nc1ccc(F)c(Cl)c1`, the growth was -45.2% (active). With `Clc1ccc(N/N=C(\c2ccccc2)c2ccccn2)nc1`, the growth is 1.95% (active). As for `c1ccc(Nc2ncc3c(n2)-c2cccn2CC3)cc1`, the growth was 101%. Consider `C=CCC(CCC(CC=C)C(=O)OCC)C(=O)OCC` (stereo unspecified), for which the growth was 86.7%. Take `O=[N+]([O-])c1ccc(-c2ncc(-c3ccc(O)cc3O)[nH]2)cc1`: the growth is -28.9% (active). On to `CC(=O)OC1/C=C\CC/C=C\C1` (stereo unspecified), for which the growth is 104%. As to `CCN(CC)CCCNc1c2ccc(Cl)cc2nc2ccc(OC)cc12`, the growth is -30.3% (active). Regarding `COc1cc(-c2nn(-c3ccc(NC(=O)Nc4cc(C(F)(F)F)cc(C(F)(F)F)c4)cc3)cc2-c2ccncc2)ccc1Cl`, the growth is -0.776% (active). Take `CC(=O)Nc1nc(C)c(C(=O)NN)s1`: the growth is 107%. Consider `CC/C(=N\Nc1nc2ccccc2n1C)c1ccccn1`, for which the growth is 3.71% (active). In the case of `CC(=O)OCC1O[C@@H](OC(C)=O)[C@@H](NC(=O)NS(=O)(=O)c2ccccc2)C(OC(C)=O)[C@@H]1OC(C)=O` (stereo partly specified), the growth was 88.9%.

As to `Cc1nc2c(nnn2-c2ccccc2)c2nc(-c3ccccc3)oc(=O)c12`, the growth is 105%. `CCc1ccc(C(=Nc2ccc(N(C)C(=O)CN3CCN(C)CC3)cc2)c2c(O)[nH]c3ccc(C(=O)OC)cc23)cc1`: the growth was -27.7% (active). With `C=C[C@]1(C)C=C2C(=O)[C@@]3(O)OC[C@@]4(CCCC(C)(C)C43O)C2(O)C(O)C1` (stereo partly specified), the growth was -14.4% (active). Turning to `CCOC(=O)c1c2c(cn1Cc1ccccc1)-c1oncc1CC2`, the growth was 91.8%.
